Source: PubChem BioAssay AID2685 (National Center for Advancing Translational Sciences (NCATS), 2010)
Hit rate of the full screen: of about 320,000 compounds, about 2,100 (0.66%) were called active. Inconclusive results (about 53%) are left out. The call rests on the fitted dose curve; in most records, active means well fitted inhibition curve with a large enough effect in the signal ratio, with a control signal flat (not every such curve was filed as active); inconclusive means small, poorly fitted or top-dose-only effect, or effect the other way, or a change in a side signal; inactive means flat fitted curve, though single readings scatter; the % refers to the signal ratio. The full list was thinned out, with actives kept by preference.

experiment: qHTS Assay for Lipid Storage Modulators in Drosophila S3 Cells; details: BODIPY lipid droplet fluorescence, 18-24 h, cells fed with added oleic acid; cell number change: measured here: cell count max response; series mostly up to 46.1 µM;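 on cell number change: cells counted by Cell Tracker Red CMTPX staining in the red channel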
Summary of the method: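 Drosophila S3 cells got compounds at several concentrations plus oleic acid (400 uM solution). Laser-scanning cytometry with 488 nm excitation read lipid droplets at 500-530 nm and cells at 575-640 nm. Percent activity was relative to 20 uM Triacsin C.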
Potency means the concentration at half of the fitted maximal effect.

| Structure (SMILES) | Potency | cell number change [%] | outcome |
| --- | --- | --- | --- |
| CCOCCCNC(=O)C(Cc1ccccc1)NC(=O)c1ccco1 (stereo unspecified) | 13 µM (active) | -1.42 | – |
| O=C(O)c1ccc(-n2nnnc2Oc2cccc3cccnc23)cc1 | 23.1 µM (active) | -14.4 | – |
| CCc1ccc(S(=O)(=O)N(C(=O)c2ccncc2)c2ccc(OC(=O)c3ccncc3)cc2)cc1 | 18.4 µM (active) | -8 | – |
| CC(C)Nc1ccc(C(CC(N)=O)NC(=O)Cc2ccc(Cl)cc2)cc1[N+](=O)[O-] (stereo unspecified) | inactive | – | – |
| CC(=O)c1cccc(NC(=O)c2ccccc2OCc2ccc(F)cc2)c1 | inactive | 17.5 | – |
| COc1ccc2c3n(nc2c1)CCN=C3c1ccc(Cl)cc1 | inactive | 28.7 | – |
| CC(C)(C)c1nc(CN2CCOCC2)cc(CN2CCOCC2)c1O | inactive | 19.4 | – |
| CCOC(=O)C(C)(C)N(Cc1ccccc1C)S(=O)(=O)c1ccc(Cl)c([N+](=O)[O-])c1 | inactive | -1.56 | – |
| CCOc1ccccc1C(=O)N[C@H](C(=O)OCc1cc(=O)oc2cc(C)ccc12)C(C)C | inactive | 1.89 | – |
| Cc1ccc(C)c(S(=O)(=O)N2CCN(C(=O)c3ccc(C)s3)CC2)c1 | inactive | 6.27 | – |
| O/N=C1\CCCc2c1nc(-c1ccccc1F)n2O | inactive | – | – |
| CCN(CC)C(=O)c1ccc(-c2cccs2)s1 | inactive | 3.13 | – |
| COc1ccc(/C(C)=C2\SC(=S)N(CCC(=O)O)C2=O)cc1 | 16.4 µM (active) | 7.05 | – |
| O=C(c1cc2n(n1)C(C(F)(F)F)CC(c1ccc(Cl)cc1)N2)N1CCCC1 (stereo unspecified) | inactive | – | – |
| O=C(COc1cccc(C(F)(F)F)c1)Nc1cccnc1 | inactive | 28.7 | – |
| O=C(c1cc(COc2ccc3ncccc3c2)on1)N1CCCC1 | 7.31 µM (active) | -24 | – |
| CCC(=O)NC1(C(F)(F)F)C(=O)Nc2c1c(=O)n(C)c(=O)n2C (stereo unspecified) | inactive | 7.51 | – |
| CC(C)N1CCc2c(sc(NC(=O)c3ccc(S(=O)(=O)N4CCOCC4)cc3)c2C(N)=O)C1 | inactive | 0.268 | – |
| COc1ccccc1NC(=O)CC(NC1CCCCC1)C(=O)O (stereo unspecified) | inactive | 3.03 | – |
| Cc1ccccc1S(=O)(=O)Cc1ccc(C(=O)NC(C)c2ccccc2)o1 (stereo unspecified) | inactive | – | – |
| O=S(=O)(NC(=NCCc1ccc(Cl)cc1)c1ccccc1Cl)c1cccs1 | inactive | 1.69 | – |
| Cc1cc(OC(C)C(=O)NCC(O)c2ccccc2)c2c(C)cc(=O)oc2c1 (stereo unspecified) | inactive | 6.57 | – |
| COc1ccc(CCNC(=O)COc2nncc3ccccc23)cc1 | inactive | -8.53 | – |

| Structure (SMILES) | Potency | cell number change [%] | outcome |
| --- | --- | --- | --- |
| COC(=O)c1c(NC(=O)CN2CCN(C(=O)c3ccco3)CC2)c2c(C)cccc2n1C | inactive | -8.93 | – |
| Cc1ccc(O)c(NC(=O)C2=CC(c3cccs3)=NS(=O)(=O)N2C)c1 | inactive | -6.05 | – |
| Cc1ccc(C(C[N+](=O)[O-])n2nc(C)cc2C)cc1 (stereo unspecified) | inactive | 28.9 | – |
| O=C(N/N=C/c1ccco1)c1cc(C2CC2)nc2ccccc12 | inactive | -1.9 | – |
| Cc1cccc(C)c1OCC(=O)N1CC2(C)CC1CC(C)(C)C2 (stereo unspecified) | inactive | 24 | – |
| O=C(N/N=C/c1ccccc1)c1ccc(NC(=O)c2ccc(F)cc2)cc1 | inactive | 8.73 | – |
| COc1cccc(CNC(=O)CN(C)S(=O)(=O)c2ccc3c(c2)c(=O)n(C)c(=O)n3C)c1 | inactive | -15.3 | – |
| CCOc1ccc(/C=N/n2c(SC)nnc(C(C)(C)C)c2=O)cc1 | inactive | -13.9 | – |
| CCO[C@@H]1OC(C(=O)N2CCN(Cc3ccc4c(c3)OCO4)CC2)=C[C@H](c2csc3ccccc23)[C@H]1CCCO | inactive | -13 | – |
| Cc1ccc(C(=O)Nc2cccc(C(=O)NC3CCCC3)c2)cc1 | 14.6 µM (active) | 21.4 | – |
| CCCCOc1cccc(C(=O)O)c1 | inactive | -9.86 | – |
| CCC(C)N(C(=O)Cn1nnc(-c2ccc(F)cc2)n1)C1CCS(=O)(=O)C1 (stereo unspecified) | inactive | 8.11 | – |
| COc1cc(CNC2CCCCCCC2)c(Br)cc1OCCO | inactive | -14 | – |
| O=C(NC1CCCC1)C(c1ccc(Cl)cc1)N(C(=O)c1csnn1)C1CC1 (stereo unspecified) | inactive | 12.1 | – |
| N/C(Cc1ccc([N+](=O)[O-])cc1)=N\OC(=O)c1ccc(Br)o1 | inactive | 10.2 | – |
| CCCc1cc(=O)n2[nH]c(C)c(-c3ccc(OC)cc3)c2n1 | 18.4 µM (active) | 16.5 | – |
| COc1ccccc1NC(=O)NCCN1CCCCC1 | inactive | 6.08 | – |
| COc1cc(-c2nnc(SC(C)C(=O)Nc3c(C)n(C)n(-c4ccccc4)c3=O)o2)cc(OC)c1OC (stereo unspecified) | 25.9 µM (active) | -15.3 | – |
| CNC(=S)N(CCCn1ccnc1)Cc1c(F)cccc1Cl | 3.26 µM (active) | 21.2 | – |
| Cc1ccn(CC(=O)N2CCCC(N3CCN(Cc4ccc5c(c4)OCO5)CC3)C2)n1 (stereo unspecified) | inactive | 8.09 | – |
| O=C(NCC(c1ccccc1Cl)N1CCCC1)C1CCN(C(=O)Nc2ccccc2)CC1 (stereo unspecified) | 6.51 µM (active) | -29.1 | – |
| COc1ccc(CCNC(=O)CN(Cc2ccc(Cl)cc2)S(C)(=O)=O)cc1 | inactive | -16.1 | – |
| Cc1ccc(C(=O)c2nc(C(=O)NCCO)nc3ccccc23)cc1 | inactive | 10.6 | – |

| Structure (SMILES) | Potency | cell number change [%] | outcome |
| --- | --- | --- | --- |
| O=C(N/C(=C\c1ccccc1)C(=O)N1CCCCC1)c1ccc(Br)o1 | – | 0.343 | inactive [at 0.369 µM] |
| CCOc1ccc(C(C(=O)NCC2CCCO2)N(Cc2cccnc2)C(=O)c2snc(C(N)=O)c2N)cc1 (stereo unspecified) | inactive | -2.82 | – |
| O=C(OCCOCCN=C1NS(=O)(=O)c2ccccc21)C1CC(=O)N(c2ccccc2)C1 (stereo unspecified) | 8.2 µM (active) | – | – |
| COc1cc(OC)c(CN2CCCN(C)CC2)cc1Br | inactive | 15.5 | – |
| O=C(c1nc2ccccn2c1CNCCCn1ncc2ccccc21)N1CCOCC1 | inactive | 25.5 | – |
| COc1ccc(OC)c(S(=O)(=O)N2CCC(C(=O)N3CCOCC3)CC2)c1 | inactive | 23.2 | – |
| COc1ccc(Cl)cc1NC(=O)COC(=O)CNC(=O)c1ccc([N+](=O)[O-])c(C)c1 | inactive | 7.48 | – |
| Cn1c(SCC(=O)Nc2ccc3nc(SCC(=O)NC4CC4)sc3c2)nnc1-c1ccccc1 | inactive | -15 | – |
| CN(C)S(=O)(=O)Nc1cc(Cl)cc(Cl)c1 | 18.4 µM (active) | -41.2 | – |
| CCOc1ccc(-c2cc(C(=O)OC)nc3c2c(=O)n(C)c(=O)n3C)cc1 | inactive | 0.241 | – |
| COc1ccc(N=C2S/C(=C\c3ccco3)C(=O)N2CC(C)C)cc1 | inactive | -0.418 | – |
| COC(=O)c1ccccc1NC(=O)C1CCCO1 (stereo unspecified) | inactive | -0.0238 | – |
| COCCN=c1scc(-c2ccc3c(c2)NC(=O)CO3)n1/N=C(\C)c1ccc(O)cc1 | inactive | 3.12 | – |
| Cc1ccn(CC(=O)N2CCCC(N3CCN(c4cccc(Cl)c4)CC3)C2)n1 (stereo unspecified) | inactive | 14.6 | – |
| CCc1ccccc1NC(=S)N(CCN1CCCCC1)Cc1ccco1 | inactive | 5.79 | – |
| O=C(Nc1nnc(-c2ccccc2)s1)c1cccc(S(=O)(=O)N2CCOCC2)c1 | inactive | -9.5 | – |
| CC(C)NC(=O)CN(Cc1ccccc1)S(=O)(=O)c1ccccc1 | inactive | 1.76 | – |
| O=C(CN1CCN(S(=O)(=O)c2ccc3ccccc3c2)CC1)Nc1ccc(N2CCOCC2)cc1 | inactive | -8.53 | – |
| CCn1cc(C(=O)NCCN(CC(C)C)CC(C)C)c(=O)c2cc(S(=O)(=O)N3CCOCC3)ccc21 | 7.31 µM (active) | 0.403 | – |
| N#CCCN1CCN(S(=O)(=O)c2ccc(S(=O)(=O)NC3CC3)cc2)CC1 | inactive | 17.2 | – |
| CCCNC(=O)Cn1c(=O)/c(=C\c2ccc(-c3cccc([N+](=O)[O-])c3)o2)s/c1=C\C(=O)C(C)(C)C | inactive | 0.916 | – |
| CCOc1cc(/C=N\NC(=O)OC)ccc1OC(=O)c1ccco1 | inactive | 10.8 | – |
| CN(C)S(=O)(=O)Nc1ccc(Br)cc1F | 23.1 µM (active) | -21.1 | – |

| Structure (SMILES) | Potency | cell number change [%] | outcome |
| --- | --- | --- | --- |
| O=C(CCc1c[nH]c2ccccc12)OCc1cccc([N+](=O)[O-])c1 | 5.8 µM (active) | 0.451 | – |
| CCC1=NN2C(=N)/C(=C/c3ccc(OS(=O)(=O)c4ccccc4)c(OC)c3)C(=O)N=C2S1 | 1.84 µM (active) | 4.58 | – |
| Cc1cccc(NC(=O)c2ccc([N+](=O)[O-])o2)c1 | 13 µM (active) | 3.29 | – |
| Cc1cccc(C2c3[nH]c4ccccc4c3CCN2Cc2cccn2-c2ncccn2)c1 (stereo unspecified) | inactive | -27.2 | – |
| CCC(=O)Nc1c2c(nn1-c1ccccc1)CSC2 | inactive | 19 | – |
| O=C(Nc1cccc(-n2cnnn2)c1)c1ccoc1COc1ccc(Cl)cc1 | 29.1 µM (active) | -18.1 | – |
| O=C(Nc1ccccc1)OC(CN1CCCCC1)C(F)(F)F (stereo unspecified) | inactive | -2.34 | – |
| Cc1c(C(=O)N2CCCC2)sc(NC(=O)c2ccco2)c1C#N | inactive | -19.3 | – |
| Cc1cccc(C)c1OCC(=O)N/N=C/c1ccncc1 | inactive | 1.08 | – |
| Cc1ccc(C)c(NC(=S)NCc2cccs2)c1 | inactive | -1.36 | – |
| CCOc1ccc(S(=O)(=O)N/N=C(\C)C2CCCCC2)cc1 | 20.6 µM (active) | -18.4 | – |
| COc1ccccc1-c1ccc(SCC(=O)NCc2ccc3c(c2)OCO3)nn1 | inactive | – | – |
| CC1=NN(Cc2ccccc2)C(=O)C1 | inactive | 11.6 | – |
| COc1cccc(N2C(=NC(=O)C3CCCCC3)SC3CS(=O)(=O)CC32)c1 (stereo unspecified) | inactive | -4.58 | – |
| O=C(NNS(=O)(=O)c1ccccc1)c1ccc([N+](=O)[O-])cc1 | inactive | 3.57 | – |
| Cc1ccc(N=Nc2c(O)c3ccccc3[nH]c2=O)c(S(=O)(=O)N(C)C)c1 | inactive | 7.5 | – |
| CCC(=O)Nc1ccccc1-c1nc2ccccc2[nH]c1=O | inactive | -8.79 | – |
| CC(C)(C)C(=O)C1=C(O)C(=O)N(Cc2ccccc2)C1c1ccccc1F (stereo unspecified) | inactive | 0.73 | – |
| COc1ccc(CCNC(=O)CCOc2cc(C)ccc2C)cc1OC | inactive | -23.2 | – |
| CC1CCCCC1NC(=O)CN1C(=O)NC(Cc2ccccc2)(Cc2ccccc2)C1=O (stereo unspecified) | inactive | 27.7 | – |
| CCOc1ccc(N=NC2C(=O)N(C(N)=S)N=C2C)cc1 (stereo unspecified) | 2.31 µM (active) | -27.4 | – |
| N#Cc1ccc2c(c1)nc1ccccn12 | inactive | 11.1 | – |
